Assay results taken from PubChem BioAssay (EPA / NIEHS).
The source made the active and inactive calls. How the source made its calls: active means hit-call score of the fitted dose curve at least 0.9, where 1 is the maximum; inactive means score below 0.9.

What was measured:
[1] = read-out: Macrophage colony-stimulating factor (MCSF), CSF1 (gene 1435); assay: BSK_hDFCGF_MCSF: BioMAP Diversity Plus: hDFCGF Assay for Macrophage colony-stimulating factor (MCSF) Biomarker Activity (AID 2283060); conditions: primary human foreskin fibroblasts; actives raise or lower the signal
Summary of the method: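 ELISA read-out of M-CSF in human dermal foreskin fibroblast cultures, 24 h after chemical dosing; gain or loss of signal fitted bidirectionally relative to DMSO baseline.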

[2] = BSK_hDFCGF_SRB: Viability Assessment in the BioMAP Diversity Plus: hDFCGF Assay (AID 2283061); conditions: primary human foreskin fibroblasts;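 further: cells exposed to compound for 24 h before the read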
Summary of the method: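 Primary human foreskin fibroblasts; 24 h post-dose; fixed 10% TCA, stained 0.1% SRB, A560 read; total protein as overt cytotoxicity measure; curves fit bidirectionally vs DMSO control.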

[3] = read-out: TIMP metallopeptidase inhibitor 1 (TIMP1), TIMP1 (gene 7076); assay: BSK_hDFCGF_TIMP1: BioMAP Diversity Plus: hDFCGF Assay for TIMP metallopeptidase inhibitor 1 (TIMP1) Biomarker Activity (AID 2283062); conditions: primary human foreskin fibroblasts; actives raise or lower the signal
Summary of the method: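 ELISA readout of TIMP-1 from human dermal foreskin fibroblast cultures 24 h post-dosing. Curves were fitted in both directions against DMSO baseline, with SRB total-protein staining in parallel cultures as a cytotoxicity check.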

[4] = read-out: Monokine induced gamma interferon (MIG), CXCL9 (gene 4283); assay: BSK_hDFCGF_MIG: BioMAP Diversity Plus: hDFCGF Assay for Monokine induced gamma interferon (MIG) Biomarker Activity (AID 2283063); conditions: primary human foreskin fibroblasts; actives raise or lower the signal
Summary of the method: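 Fibroblasts (human foreskin, primary) dosed, 24 h, MIG by ELISA; fit bidirectional vs DMSO.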

[5] = read-out: Matrix Metallopeptidase 1 (MMP1), MMP1 (gene 4312); assay: BSK_hDFCGF_MMP1: BioMAP Diversity Plus: hDFCGF Assay for Matrix Metallopeptidase 1 (MMP1) Biomarker Activity (AID 2283064); conditions: primary human foreskin fibroblasts; actives raise or lower the signal
Summary of the method: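 MMP1 levels quantified by ELISA 24 h after dosing human dermal fibroblast cultures, with parallel SRB total-protein staining for overt cytotoxicity. Data fitted in both directions against DMSO baseline.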

[6] = read-out: Plasminogen activator inhibitor-1 (PAI1), SERPINE1 (gene 5054); assay: BSK_hDFCGF_PAI1: BioMAP Diversity Plus: hDFCGF Assay for Plasminogen activator inhibitor-1 (PAI1) Biomarker Activity (AID 2283066); conditions: primary human foreskin fibroblasts; actives raise or lower the signal
Summary of the method: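 ELISA readout of PAI-1 from primary human skin fibroblast cultures, 24 h after compound addition. Gain or loss of signal was fitted bidirectionally against DMSO baseline.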

[7] = read-out: Intercellular Adhesion Molecule 1 (ICAM1), ICAM1 (gene 3383); assay: BSK_KF3CT_ICAM1: BioMAP Diversity Plus: KF3CT Assay for Intercellular Adhesion Molecule 1 (ICAM1) Biomarker Activity (AID 2283067); conditions: primary human keratinocytes with fibroblasts; actives raise or lower the signal
Summary of the method: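 ELISA readout of ICAM-1; KF3CT human skin co-culture (keratinocytes + foreskin fibroblasts), 24 h post-dose; gain/loss fit vs DMSO baseline.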

[8] = read-out: Interferon-gamma inducible Protein 10 (IP10), CXCL10 (gene 3627); assay: BSK_KF3CT_IP10: BioMAP Diversity Plus: KF3CT Assay for Interferon-gamma inducible Protein 10 (IP10) Biomarker Activity (AID 2283068); conditions: primary human keratinocytes with fibroblasts; actives raise or lower the signal
Summary of the method: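 Signal is secreted/surface IP-10 by ELISA in a human primary skin co-culture of keratinocytes and foreskin fibroblasts, taken 24 h post-dosing; DMSO served as negative control.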

[9] = BSK_KF3CT_SRB: Viability Assessment in the BioMAP Diversity Plus: KF3CT Assay (AID 2283069); conditions: primary human keratinocytes with fibroblasts;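 further: total protein by sulforhodamine B staining as a cytotoxicity measure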
Summary of the method: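 Cytotoxicity was gauged by SRB staining (0.1% SRB, 10% TCA fixation, 560 nm) of parallel cultures at 24 h. The cells were primary human skin keratinocytes co-cultured with fibroblasts, and activity was fitted in both directions against DMSO.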

[10] = read-out: Interleukin-1 alpha (IL1a), IL1A (gene 3552); assay: BSK_KF3CT_IL1a: BioMAP Diversity Plus: KF3CT Assay for Interleukin-1 alpha (IL1a) Biomarker Activity (AID 2283070); conditions: primary human keratinocytes with fibroblasts; actives raise or lower the signal
Summary of the method: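 IL-1a was detected by ELISA 24 h after chemical treatment of a co-culture of human skin keratinocytes and foreskin fibroblasts. Gain or loss of signal was fitted against the DMSO baseline.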

[11] = read-out: TIMP metallopeptidase inhibitor 2 (TIMP2), TIMP2 (gene 7077); assay: BSK_KF3CT_TIMP2: BioMAP Diversity Plus: KF3CT Assay for TIMP metallopeptidase inhibitor 2 (TIMP2) Biomarker Activity (AID 2283071); conditions: primary human keratinocytes with fibroblasts; actives raise or lower the signal
Summary of the method: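 ELISA readout of TIMP-2 in keratinocyte plus foreskin fibroblast co-cultures (human skin primary cells), 24 h post-dose. Gain or loss of signal fitted relative to DMSO.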

[12] = read-out: C-C motif chemokine 2 (Homo sapiens) (UniProt P13500); assay: BSK_KF3CT_MCP1: BioMAP Diversity Plus: KF3CT Assay for Monocyte Chemoattractant Protein 1 (MCP1/CCL2) Biomarker Activity (AID 2283073); conditions: primary human keratinocytes with fibroblasts; actives raise or lower the signal
Summary of the method: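 KF3CT skin co-culture (keratinocytes/foreskin fibroblasts), 24 h post-dose; MCP-1 by ELISA; gain/loss of signal fit bidirectionally vs DMSO baseline.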

[13] = read-out: Matrix Metallopeptidase 9 (MMP9), MMP9 (gene 4318); assay: BSK_KF3CT_MMP9: BioMAP Diversity Plus: KF3CT Assay for Matrix Metallopeptidase 9 (MMP9) Biomarker Activity (AID 2283074); conditions: primary human keratinocytes with fibroblasts; actives raise or lower the signal
Summary of the method: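 MMP-9 quantified by ELISA after 24 h chemical treatment of primary human skin keratinocyte/fibroblast co-cultures; gain or loss fitted against DMSO, with parallel SRB staining (0.1% SRB, 560 nm) for overt cytotoxicity.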

[14] = read-out: urokinase plasminogen activator (uPA), PLAU (gene 5328); assay: BSK_KF3CT_uPA: BioMAP Diversity Plus: KF3CT Assay for urokinase plasminogen activator (uPA) Biomarker Activity (AID 2283075); conditions: primary human keratinocytes with fibroblasts; actives raise or lower the signal
Summary of the method: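 ELISA read-out of uPA 24 h after dosing human skin keratinocytes co-cultured with foreskin fibroblasts. Signal change fitted both ways relative to DMSO; sulforhodamine B on parallel cultures marks overt cytotoxicity.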

[15] = read-out: CD40, CD40 (gene 958); assay: BSK_LPS_CD40: BioMAP Diversity Plus: LPS Assay for CD40 Biomarker Activity (AID 2283076); conditions: primary human HUVEC with PBMC; actives raise or lower the signal
Summary of the method: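 ELISA readout of CD40 in HUVEC/PBMC co-culture (BSK_LPS system), 24 h post-dosing; bidirectional curve fit, DMSO baseline; parallel SRB total-protein staining for cytotoxicity.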

[16] = read-out: E-selectin (Homo sapiens) (UniProt P16581); assay: BSK_LPS_Eselectin: BioMAP Diversity Plus: LPS Assay for Eselectin Biomarker Activity (AID 2283077); conditions: primary human HUVEC with PBMC; actives raise or lower the signal
Summary of the method: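 ELISA readout of E-selectin, 24 h post-dose, HUVEC + PBMC co-culture (LPS system). Gain or loss of signal vs DMSO baseline, bidirectional fit.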

[17] = read-out: Interleukin-8 (IL8), CXCL8 (gene 3576); assay: BSK_LPS_IL8: BioMAP Diversity Plus: LPS Assay for Interleukin-8 (IL8) Biomarker Activity (AID 2283078); conditions: primary human HUVEC with PBMC; actives raise or lower the signal
Summary of the method: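 HUVEC + PBMC co-culture, LPS-activated; test chemicals dosed, IL-8 read by ELISA at 24 h. Bidirectional curve fit vs DMSO baseline (gain or loss of signal).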

[18] = BSK_LPS_SRB: Viability Assessment in the BioMAP Diversity Plus: LPS Assay (AID 2283079); conditions: primary human HUVEC with PBMC;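 further: total protein by sulforhodamine B absorbance as a cytotoxicity measure; measured one day after compound addition; fitted in both directions against DMSO so loss or gain of signal counts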
Summary of the method: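 HUVEC + PBMC co-culture, LPS-stimulated; compound 24 h. 10% TCA fix, 0.1% SRB stain, A560. Bidirectional fit vs DMSO.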

[19] = read-out: Vascular cell adhesion molecule 1 (VCAM1), VCAM1 (gene 7412); assay: BSK_hDFCGF_VCAM1: BioMAP Diversity Plus: hDFCGF Assay for Vascular cell adhesion molecule 1 (VCAM1) Biomarker Activity (AID 2283065); conditions: primary human foreskin fibroblasts; actives raise or lower the signal
Summary of the method: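 ELISA read-out of VCAM-1 on human skin fibroblasts, 24 h post-dose; gain or loss of signal fitted bidirectionally against DMSO baseline.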

[20] = read-out: Transforming growth factor beta 1 (TGFb1), TGFB1 (gene 7040); assay: BSK_KF3CT_TGFb1: BioMAP Diversity Plus: KF3CT Assay for Transforming growth factor beta 1 (TGFb1) Biomarker Activity (AID 2283072); conditions: primary human keratinocytes with fibroblasts; actives raise or lower the signal
Summary of the method: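 Read-out: ELISA for TGF-b1 in keratinocyte/foreskin fibroblast human skin co-culture, 24 h after dosing; bidirectional curve fit vs DMSO baseline; gain or loss of signal scored.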

Measured: outcome

E-selectin (Homo sapiens), sequence (P16581 whole entry, looked up): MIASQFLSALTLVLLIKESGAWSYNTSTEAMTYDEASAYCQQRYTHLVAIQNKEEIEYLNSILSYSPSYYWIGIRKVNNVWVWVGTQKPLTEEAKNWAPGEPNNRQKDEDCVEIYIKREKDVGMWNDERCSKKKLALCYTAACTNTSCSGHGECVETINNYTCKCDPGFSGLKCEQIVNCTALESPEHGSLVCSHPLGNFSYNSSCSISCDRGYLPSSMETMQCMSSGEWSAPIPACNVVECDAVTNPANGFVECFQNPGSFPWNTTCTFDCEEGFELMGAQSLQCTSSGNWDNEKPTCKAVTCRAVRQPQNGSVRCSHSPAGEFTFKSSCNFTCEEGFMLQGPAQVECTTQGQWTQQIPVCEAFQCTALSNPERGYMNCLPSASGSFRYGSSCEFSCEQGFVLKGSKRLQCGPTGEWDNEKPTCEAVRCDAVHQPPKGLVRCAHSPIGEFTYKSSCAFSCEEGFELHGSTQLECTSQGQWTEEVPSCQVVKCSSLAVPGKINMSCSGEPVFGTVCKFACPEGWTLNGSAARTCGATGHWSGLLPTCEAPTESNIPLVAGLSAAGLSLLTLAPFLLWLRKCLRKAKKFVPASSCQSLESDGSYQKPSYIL

O=C(O)C(F)(OC(F)(F)C(F)(OC(F)(F)C(F)(OC(F)(F)C(F)(F)C(F)(F)F)C(F)(F)F)C(F)(F)F)C(F)(F)F (stereo not drawn)
inactive: [1] | [2] | [3] | [4] | [5] | [6] | [7] | [8] | [9] | [10] | [11] | [12] | [13] | [14] | [15] | [16] | [17] | [18]

CCc1c(Br)c(Br)c(Br)c(Br)c1Br
inactive: [1] | [2] | [4] | [5] | [19] | [6] | [7] | [8] | [9] | [10] | [11] | [20] | [12] | [13] | [14] | [15] | [16] | [17] | [18]

C=C(C)C(=O)OCC(F)(F)C(F)(F)C(F)(F)F
inactive: [1] | [2] | [3] | [4] | [5] | [6] | [7] | [8] | [9] | [10] | [11] | [12] | [13] | [14] | [15] | [16] | [17] | [18]

O=S(=O)(OCCOC(F)(F)F)C(F)(F)F
inactive: [1] | [2] | [3] | [4] | [5] | [6] | [7] | [8] | [9] | [10] | [11] | [12] | [13] | [14] | [15] | [17] | [18]

C=CC(F)(F)C(F)(F)C(F)(F)C(F)(F)C(F)(F)C(F)(F)C(F)(F)C(F)(F)F
inactive: [1] | [2] | [4] | [5] | [19] | [6] | [7] | [8] | [9] | [10] | [11] | [12] | [13] | [14] | [15] | [16] | [17] | [18]

C=C(C)C(=O)OCCC(F)(F)C(F)(F)C(F)(F)C(F)(F)C(F)(C(F)(F)F)C(F)(F)F
inactive: [1] | [2] | [4] | [5] | [19] | [6] | [7] | [8] | [9] | [10] | [11] | [12] | [13] | [14] | [15] | [16] | [17] | [18]
